# From PubChem
# An excerpt weighted towards active compounds, which were near 5.3% of everything screened.
# JMJD2A Tudor inh: JMJD2A Tudor domain (human) inhibition. Potency, µM (doses to about 114 µM), actives largely listed as inhibitors. AID 504339. 390,000 tested, 4.4% active. AlphaScreen JMJD2A-Tudor / H3K4me3 peptide binding. O75164; also: nearly all actives have a fitted effect of over 50% in size
# BAZ2B inh: blocks human BAZ2B; Q9UIF8; AlphaScreen BAZ2B-H3K14Ac peptide displacement; Potency, µM (top dose mostly 114 µM), usual class: inhibitors; 360,000 tested, 4.4% active; also: nearly all actives have a fitted effect of over 60% in size
#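 BAZ2B (50 nM) with biotin-H3(5-23)K14Ac peptide (50 nM) in PBS pH 7.4, 0.01% Tween-20, preformed 30 min, then compound 30 min at room temperature; top concentration 110uM. AlphaScreen streptavidin donor/nickel chelate acceptor beads (10 ug/mL final), 20 min dark, signal read.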
# Six1-Eya2 blk: Six1/Eya2 interaction inhibition | Q15475+O00167 | AlphaScreen GST-Six1/His-Eya2 binding, biochemical; stronger effect = lower value | activity change, % (test concentration not listed) | 360,000 tested, 0.56% active | AID 651725; in the data active = activity change below about -65%; inconclusive = mostly about -30% to -63%
#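 Six1/Eya2 binding was read as AlphaScreen signal after compounds were pinned into GST-Six1 plus His-tagged Eya2 (5X stock 250/500 nM) in pH 8.0 Tris/NaCl/TCEP buffer, beads added, then incubated 1 h, 37 C, dark.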
# TDP1 block: TDP1 (human) enzyme inhibition | Q9NUW8 | recombinant TDP1, AlphaScreen DNA substrate cleavage | Potency, µM (titrated, usually from 130 µM), actives largely listed as inhibitors | 350,000 tested, 0.28% active | AID 485290; also: nearly all actives have a fitted effect of over 40% in size
#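 E. coli-derived human Tdp1, 1 nM final. Cpd preinc 15 min RT; substrate 15 nM final, 5 min RT; AS bead mix 10 ug/ml final, 10 min RT. Signal loss = tyrosine-FITC cleavage. No-enzyme wells = max signal.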
# HP1b binding inh: blocks HP1-beta chromodomain binding to methylated histone tails; Potency, µM (doses to about 114 µM), hits mostly inhibitors; AlphaScreen HP1-beta / biotin-H3K9me3 peptide binding; 390,000 tested, 0.56% active; P83916; also: nearly all actives have a fitted effect of over 70% in size
# Target sequence (P83916 whole entry, looked up): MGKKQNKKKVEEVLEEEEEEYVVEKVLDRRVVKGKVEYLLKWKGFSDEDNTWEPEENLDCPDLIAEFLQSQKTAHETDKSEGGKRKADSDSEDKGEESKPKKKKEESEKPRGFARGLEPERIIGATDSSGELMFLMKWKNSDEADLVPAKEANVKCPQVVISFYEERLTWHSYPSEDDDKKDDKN
#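 AlphaScreen: HP1-beta (50 nM) preformed 30 min with biotin-H3(1-18)K9me3 peptide (50 nM) in PBS pH 7.4, 0.01% Tween-20. Compound added for 30 min at RT, then streptavidin donor/nickel chelate acceptor beads (10 ug/mL) for 30 min.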
# CtBP-E1A blk: blocks the CtBP interaction with E1A; activity change, % (concentration not given with the values); AlphaScreen GST-E1A/His-CtBP binding, 1536-well; stronger effect = lower value; AID 651724; 340,000 tested, 0.49% active; in the data active = activity change below about -65%; inconclusive = mostly about -30% to -63%
#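 AlphaScreen with 125 nM GST-E1A and 125 nM His-CtBP (5X stocks) in Tris pH 8.0, 300 mM NaCl, BSA, Tween 20, TCEP. Compounds preincubated 2 h at 37 deg C, then glutathione donor/nickel acceptor beads added for 1 h at 37 deg C in dark.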
# Numbers stand for hits; - = inactive; ? = inconclusive; . = no result given; [ ] = remark or other dose. Unless noted, calls follow the shape of the dose curve; as a rule, active = well fitted inhibition curve with a large enough effect; inconclusive = small, poorly fitted or top-dose-only effect; inactive = no such curve, though single readings can be large or run the other way.
SMILES,JMJD2A Tudor inh,BAZ2B inh,Six1-Eya2 blk,TDP1 block,HP1b binding inh,CtBP-E1A blk
Cc1ccccc1NC(=O)c1ccc2nc(Cc3ccccc3)oc2c1,-,-,.,-,-,.
O=C1CCc2cc(S(=O)(=O)Nc3ccncc3)ccc2N1,-,.,.,-,.,.
CCOc1ccccc1CNC(=O)c1ccc(NC(=O)N2CCSc3ncccc32)cc1,-,-,.,-,-,.
Cc1ccc(NC(=O)CN2C(=O)S/C(=C\c3cc(C)n(-c4cccc(C(=O)O)c4)c3C)C2=O)cc1,56.2µM,44.7µM,-,-,-,-
CCCCNC(=O)c1ccccc1C(=O)NCCCC,14.1µM,-,-,-,?,-
COc1cc2[nH]c(=S)nc(Nc3ccc(NC(C)=O)cc3)c2cc1OC,-,-,-87.9,-,-,-89.6
Cc1cc(Cl)cc(C)c1OCCOCCNCc1ccccc1,22µM,?,-,.,-,.
COc1ccc(C2=Nn3c(nnc3-c3cc(OC)ccc3OC)SC2)c(OC)c1,79µM,.,.,-,.,.
CN1CCN(C(=S)NC(=O)c2ccc(S(=O)(=O)N3CCOCC3)cc2)CC1,45µM,?,-,-,-,.
CN(Cc1cccs1)C(=O)CSc1nc(N)cc(N)n1,79µM,.,-,-,-,-
c1cnc(N2CCN(Cc3ccc4c(c3)OCO4)CC2)nc1,-,-,-,-,-,-
CCc1ccc(NC(=O)c2sc3nc(C)cc(C)c3c2NC(=O)c2ccccc2)cc1,-,-,.,-,-,.
Cc1cc(/C=N/Nc2nc(N3CCOCC3)nc(N3CCOCC3)n2)c(C)n1-c1ccccc1,?,.,-,-,?,-
COc1cc(C2Nc3cccc4cccc(c34)N2)ccc1O,50µM,?,-,-,?,-
COc1ccc2c(CCNC(=O)Nc3ccccc3)c[nH]c2c1,-,-,-,-,-,-
CC1=C(C(=O)OCc2ccccc2)C(c2ccc(-c3ccccc3)cc2)NC(=O)N1CCCCCC(=O)O (stereo unspecified),?,50µM,-,-,-,-
Fc1cc(F)c2ncc3c(-c4ccccc4)nn(-c4cccc(Cl)c4)c3c2c1,-,.,.,-,-,.
COC(=O)Cn1c(=O)oc2ccc(C)cc21,32µM,-,-,-,-,-
Cc1ccccc1-c1nn2c(=O)cc(CN3CCN(S(=O)(=O)c4ccc(Cl)cc4)CC3)nc2s1,-,-,.,-,-,.
CCOC(=O)c1ncccc1NC(=O)CC(=O)Nc1cccnc1C(=O)OCC,12.6µM,.,-94.9,.,-,.
CN1CCN(CC(=O)NN(Cc2ccccc2)c2ccccc2)CC1,7.94µM,-,-,-,?,-
Cc1onc(-c2ccccc2)c1-c1n[nH]c(=S)n1-c1ccccc1Cl,-,-,-,-,-,-
Cc1[nH]c2ccccc2c1/C=N/Nc1nc(Nc2ccc(F)cc2)nc(N2CCOCC2)n1,-[11.4 µM],50µM,-,-,-,-
CN(CCOc1ccccc1)CC(O)COCc1ccccc1F (stereo unspecified),?,70.8µM,-,.,?,-
NC(=O)CNc1n[nH]c(=S)[nH]c1=O,20µM,-,-,-,-,-
SMILES,JMJD2A Tudor inh,BAZ2B inh,Six1-Eya2 blk,TDP1 block,HP1b binding inh,CtBP-E1A blk
CCN(CC)c1ccc(NC(=O)CNCc2ccccc2Cl)c(C)c1,10µM,18µM,?,.,25µM,?
COc1ccccc1OCCn1c(-c2ccc(Br)cc2)nc2ccccc2c1=O,-,-,.,.,-,.
S=c1[nH]nc(-c2ccncc2)n1/N=C/C=C/c1ccco1,8.9µM,50µM,-,.,-,-
CCCCCCCCCCCCCCCC(=O)NCCCC(=O)O,.,.,.,-,.,.
O=c1cc(CO)oc(CN2CCN(c3ccccc3)CC2)c1O,50.1µM,-,-,-,-,-
CC(O)CNCCCOc1ccc(Cl)cc1C(C)(C)C (stereo unspecified),0.891µM,?,-,-,?,-
Cc1cccc(C)c1NC(=O)c1cc(S(=O)(=O)N2CCc3ccccc3C2)ccc1F,-,-,.,-,-,.
Cn1cc(C(=O)NCc2ccc(Cl)cc2)c(=O)c2cc(S(=O)(=O)N3CCCCCC3)ccc21,-,.,.,-,-,.
CCN(CC)c1ccc(NC(=O)c2ccccc2OCC(=O)OC)cc1,20µM,32µM,?,-,?,?
